Screening results as filed in PubChem BioAssay.
FBW7 activator – human FBW7 E3 ligase activation, primary screen | AlphaScreen FBW7–phospho-cyclin E peptide binding, activator screen | 650,000 compounds, 0.13% hits | Q969H0 | normalized activity (activation), % at 26.1 µM; in the data active = normalized activity above about 1.9%;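 note: purified mutant Fbw7 with reduced substrate affinity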
GPR151 ag – activators of human GPR151; Q8TDV0; PathHunter beta-arrestin GPR151 cells, luminescence; activation, % at 11.2 µM; 650,000 compounds, 1% hits; AID 1508602; in the data active = activation above about 4.9%
TEAD-YAP inh – TEAD-YAP interaction inhibition; HEK-TIYL cells, TEAD-Gal4/YAP UAS-luciferase luminescence; inhibition, % at 9.12 µM; 640,000 compounds, 1.4% hits; in the data active = inhibition above about 32%
MITF primary – human MITF inhibition, primary screen; O75030; inhibition, % at 2.6 µM; 650,000 compounds, 0.91% hits; AID 1259374; AlphaScreen MITF homodimerization, bead proximity signal; in the data active = inhibition above about 50%
Target sequence (O75030 whole entry, looked up): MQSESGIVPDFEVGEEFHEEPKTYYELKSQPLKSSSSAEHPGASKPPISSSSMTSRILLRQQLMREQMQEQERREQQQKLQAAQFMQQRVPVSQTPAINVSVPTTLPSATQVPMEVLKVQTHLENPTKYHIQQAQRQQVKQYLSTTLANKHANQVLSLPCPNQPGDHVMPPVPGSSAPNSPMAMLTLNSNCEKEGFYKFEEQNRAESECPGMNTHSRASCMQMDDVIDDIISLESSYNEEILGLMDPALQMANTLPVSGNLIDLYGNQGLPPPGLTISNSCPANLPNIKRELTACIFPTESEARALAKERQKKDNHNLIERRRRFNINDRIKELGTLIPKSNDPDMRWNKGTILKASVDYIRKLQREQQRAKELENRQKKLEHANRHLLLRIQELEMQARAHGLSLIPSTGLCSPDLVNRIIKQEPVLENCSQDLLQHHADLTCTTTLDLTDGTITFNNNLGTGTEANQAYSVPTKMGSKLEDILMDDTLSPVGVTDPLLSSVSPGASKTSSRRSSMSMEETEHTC
Of the large screens only hits and unclear results are named; the others gave an inactive call; ! = a repeat was not active. Rows were chosen to be rich in hits. Some 3.5% of all compounds tested hit in one or more screens of this group.

O=C(CCCOc1ccccc1)Nc1ccc(S(=O)(=O)Nc2ncccn2)cc1	none
O=S(=O)(Nc1ccc(O)c(Br)c1)c1ccc(F)cc1	none
COc1ccc(O)c(CN2CCN(Cc3ccccc3OC)CC2)c1	MITF primary 69.0
COc1cc(Nc2nc(NC3CC3)c3ncn(Cc4ccc(C(F)(F)F)cc4)c3n2)cc(OC)c1OC	TEAD-YAP inh 46.8
CCC1=NN2C(=N)/C(=C\c3ccc(N(CC)CC)cc3)C(=O)N=C2S1	none
COc1ccc(C(CC(=O)NCC2(c3ccc(OC)c(OC)c3)CCCC2)c2ccccc2)cc1 (centres undefined)	none
CN1CCN(c2ccc(-c3nc(NC4CC4)c4ncn(-c5ccsc5)c4n3)cc2)CC1	TEAD-YAP inh 49
COc1cc(CN2CCN(S(=O)(=O)c3ccccc3)CC2)ccc1OCc1ccccc1	none
Cc1ccc(C(=O)Nc2ccc(S(N)(=O)=O)cc2)cc1	none
CCc1c(C)sc2ncn3c(=O)n(Cc4ccncc4)nc3c12	none
COC(=O)C(NC(=O)c1ccc(F)cc1)C12CC3CC(CC(C3)C1)C2 (centres undefined)	none
Cc1cc(C)c(C2=NON3N(C(=O)c4ccccc4)c4ccccc4N23)c(C)c1	none
Cc1sc2ncnc(Sc3nnc(N)s3)c2c1C	TEAD-YAP inh 36.7
COC(=O)c1cc(Nc2ccccc2OC)c2cc(Cl)ccc2n1	none
COc1ccccc1Nc1nc(-c2ccccn2)cs1	none
CC1CCc2sc(NC(=O)c3ccc(C#N)cc3)c(C(N)=O)c2C1 (centres undefined)	none
Cn1ncc(Cl)c1C(=O)Nc1ccc(Cl)c(Cl)c1	none
COc1ccc(C(=O)Nc2cc(C(=O)N3c4ccc(F)cc4CCC3C)ccc2N2CC3CC(C2)c2cccc(=O)n2C3)cc1 (centres undefined)	none
CCOC(=O)c1cccc(NC(=O)c2oc(=O)c3ccccc3c2-c2ccccc2)c1	none
c1ccc(-c2cn3c4c(sc3n2)CCCC4)cc1	TEAD-YAP inh 85
O=C1C(C=Nc2ccc3c(c2)CCC3)=C(O)c2ccccc21	TEAD-YAP inh 48.6
COc1ccccc1NC(=O)c1cnc(Nc2ccccc2OC)c2ccccc12	TEAD-YAP inh 44.9
COc1cc(-c2nc3cnccn3c2NC2CCCC2)cc(OC)c1OC	TEAD-YAP inh 32
CCOC(=O)c1cnc2ccc(OCC)cc2c1NCCCN(CC)CC	TEAD-YAP inh 33.1
O=C(COc1ccc(Br)cc1Br)Nc1ncn[nH]1	TEAD-YAP inh 44
Fc1cccc(F)c1Nc1ccc(Br)cn1	none
N#CC(C#N)=NNc1ccc(O)c(C(=O)O)c1	MITF primary 79
Cc1ccccc1C(=O)/C=c1\[nH]c(=O)/c(=C\c2cccc(O)c2)s1	TEAD-YAP inh 57
Cc1cc2c(N3CCN(Cc4ccc5c(c4)OCO5)CC3)ncnc2s1	TEAD-YAP inh 45.5
Cc1ccc(NC(=O)CCN2CCC(C)CC2)cc1	FBW7 activator 2.3
COCc1cc(CN2CCN(C)CC2)c(O)c2ncccc12	MITF primary 101
CN(C)C1=C/C(=N/S(=O)(=O)c2ccccc2)c2ccccc2C1=O	TEAD-YAP inh 90, MITF primary 59
Cc1cc(S(=O)(=O)O)ccc1N1N=C(C(=O)O)CC1=O	MITF primary 71
C=CCOc1ccc(/C=C2/C(=O)ON=C2c2ccccc2)cc1	MITF primary 65
CCCCc1ccc(N/C(N)=N/c2nc(C)cc(C)n2)cc1	TEAD-YAP inh 54
CC(=O)N(C1=C(N2CCOCC2)C(=O)c2ccccc2C1=O)c1ccc(Cl)c(Cl)c1	TEAD-YAP inh 40, MITF primary 117
CC(C)OC(=O)/C(=C\c1ccccc1)NC(=O)/C=C/c1ccccc1	none
COc1ccc(N2C(=O)/C(=C/c3cn(Cc4ccccc4)c4ccccc34)NC2=S)cc1	none
O=C(O)C1Nc2c(C(=O)N3CCOCC3)cccc2C2C=CCC12 (centres undefined)	MITF primary 58
Clc1ccc(CN2CCN(/N=C/c3c(Cl)nc4sccn34)CC2)cc1	TEAD-YAP inh 40
O=C1NC(=O)N(c2ccc([N+](=O)[O-])cc2)C(=O)/C1=C/c1ccco1	MITF primary 78
Cc1nc2c(C(=O)N3CCCC3)c[nH]n2c(=O)c1Cc1ccc(Cl)cc1	FBW7 activator 1.9
CCOC(=O)c1sc2nc(SCC(=O)Nc3ccc(N(C)C)cc3)n(Cc3ccc(F)cc3)c(=O)c2c1C	none
O=[N+]([O-])c1ccc(O)c(/C=N/Nc2ncccc2[N+](=O)[O-])c1	none
CNC(=O)[C@@H]1C[C@H](NCc2ccc(OC)c(C)c2C)CN1Cc1ccccc1Cl	none
CCCCC(=O)Nc1sc2c(c1C(N)=O)CCN(C(=O)OCC)C2	TEAD-YAP inh 49.7
CC(=NCc1ccco1)c1c(C)[nH]n(-c2nc3ccccc3s2)c1=O	TEAD-YAP inh 41!
C=CCNCCOCCOc1ccccc1C(C)CC (centres undefined)	none
CCOC(=O)C1(C)C(Br)=C(O)C(=O)N1c1ccc(Cl)cc1 (centres undefined)	none
CCc1c(C)sc2nc(C(C)C)n3c(=O)[nH]nc3c12	none
CCCc1cc(=O)[nH]c(-n2nc(C)cc2NC(=O)C2CC2)n1	none
CCCNc1nc(N2CCCC2CO)nc2c1ncn2-c1ccccc1 (centres undefined)	TEAD-YAP inh 37
COc1ccc(C(=O)Nc2cc(Cl)ccc2O)cc1Cl	none
Cc1nn2c(N)c(-c3ccc(Cl)cc3)cnc2c1-c1ccccc1	none
Cc1ccc(C(=O)Nc2cccc(OC(=O)c3cc(S(=O)(=O)N4CCOCC4)ccc3Cl)c2)cc1	TEAD-YAP inh 83
S=c1[nH]nc(-c2cccnc2)n1/N=C/c1c[nH]c2ccccc12	none
Cc1nc2sccn2c1CN1CCc2ccc(NC(=O)C3CCCO3)cc2C1 (centres undefined)	TEAD-YAP inh 37.2
COc1ccc(OC)c(CN2CCC(C(N)=O)CC2)c1	none
Cn1cnnc1-c1ccc(Nc2nccc(-c3cncc(N4CCOCC4)c3)n2)cc1	TEAD-YAP inh 32.8
O=C1N(Cc2cccnc2)C[C@@H]2C[C@@H](c3cccc4c3oc3ccccc34)N3CCC[C@@]123	none
CCCN(CCC)CCCNC(=O)C1CCC(=O)N1C(C)C (centres undefined)	none
CC(C)Nc1cc(N2CCN(C)CC2)c2noc3c2c1C(=O)c1ccccc1-3	MITF primary 52
CCOC(=O)N1CCN(Cc2cccc(OC)c2OC)CC1	none
O=C1NC(=S)N(c2ccc(F)cc2)C(=O)/C1=C\c1ccc2c(c1)OCCO2	MITF primary 71
Cc1ccc(-n2ncc3c(NC(C)(C)C)ncnc32)cc1	TEAD-YAP inh 49
CC1CCc2nc(N)c(C#N)c(-c3cccnc3)c2C1 (centres undefined)	FBW7 activator 1.9, TEAD-YAP inh 50
c1ccc(Nc2nc(NC3CC3)c3ncn(-c4ccccc4)c3n2)cc1	TEAD-YAP inh 47.2
CCc1cc(=O)[nH]c(-n2nc(C)cc2NC(=O)CC2CCCC2)n1	TEAD-YAP inh 58
CC(=O)Nc1ccc(/C=c2\sc3nc4ccccc4n3c2=O)cc1	TEAD-YAP inh 57.0
CCc1nnc(NC(=O)CN2CCN(c3ccc(C(C)=O)cc3)CC2)s1	TEAD-YAP inh 32
